# Earlier results in PubChem BioAssay AID977610.
# The whole screen tested about 3,600 compounds, of which about 3,600 (100%) were called active. No cut-off is given here; in the data, nearly all actives have Ki up to about 18000 µM. So high a share suggests a set chosen from earlier hits. Some of the results follow. Where a SMILES comes first, the peptide text is derived from it. Residues, ends and D or L forms follow the SMILES beside them. Peptide text beside a SMILES is read from it. The star is where a group is joined. Bz = O=C(c1ccccc1)*
# Assay: PubChem AID 977610
# Conditions: PDB protein-ligand complexes, literature Ki
compound,measurement,setting,value
C[C@H](NC(=O)[C@H](C)NC(=O)[C@H](Cc1cc(-c2ccccc2)no1)C[P+](O)(O)c1ccc(Br)cc1)C(N)=O,Ki,"protein: Macrophage metalloelastase (F171D mutation), PDB entry 4gr8",0.0147 µM (active)
C[C@H](NC(=O)[C@H](C)NC(=O)[C@H](Cc1cc(-c2ccc(-c3cccc(Cl)c3)cc2)no1)C[P+](O)(O)c1ccc(Br)cc1)C(N)=O,Ki,"protein: Macrophage metalloelastase (F171D mutation), PDB entry 4gr0",0.00028 µM (active)
N=Cc1nc(N2CCOCC2)nc(N(Cc2ccc(Cl)cc2)C2CCCCC2)n1,Ki,"protein: CATHEPSIN L1, PDB entry 4axm",0.013 µM (active)
C[C@H](NC(=O)[C@H](CO)N[C@H](O)CSCCNC(=O)CCNC(=O)[C@H](O)C(C)(C)CO[P+](O)(O)O[P+](O)(O)OCc1oc(-n2cnc3c(N)ncnc32)c(O)c1O[P+](O)(O)O)C(=O)N[C@@H](CO)C(=O)N[C@@H](CCC(=O)O)C(=O)O,Ki,"protein: N-terminal acetyltransferase A complex subunit nat1, PDB entry 4kvm",8.9 µM (active)
H-PTSII-OH,Ki,"protein: CFTR Associated Ligand (CAL) PDZ domain, PDB entry 4joh",450 µM (active)
H-PKSFLV-OH,Ki,"protein: LSD1-CoREST complex, PDB entry 3zmu",49.6 µM (active)
CC(C)C[C@H](NC(=O)[C@@H](NC(=O)CNC(=O)c1ccccc1)C(C)C)C(=O)N[C@@H](CCCCN)C(=O)N[C@@H](CCC(=O)O)C(=O)N[C@@H](Cc1ccc(O)cc1)C(=O)NCC(=O)N[C@H](C(=O)O)C(C)C (Bz-GVLKEYGV-OH),Ki,"protein: NAD-DEPENDENT PROTEIN DEACYLASE SIRTUIN-5, MITOCHONDRIAL zebrafish Sirtuin 5, PDB entry 4uub",17.2 µM (active)
H-PLSFLV-OH,Ki,"protein: LSD1-CoREST complex, PDB entry 3zmv",55 µM (active)
CC[C@H](C)[C@H](NC(=O)[C@@H](NC(=O)[C@H](CO)NC(=O)[C@@H](N)CC(=O)O)[C@@H](C)CC)C(=O)O (H-DSII-OH),Ki,"protein: CFTR Associated Ligand (CAL) PDZ domain, PDB entry 4k72",1000 µM (active)
O=[N+]([O-])c1ccc(NNC(=S)Nc2ccc(F)cc2)c([N+](=O)[O-])c1,Ki,"protein: GTPase HRas(T35S mutant), PDB entry 2lwi",773 µM (active)
CCCCCCc1cccc(NC(=O)[C@H](N)CC[P+](O)(O)O)c1,Ki,"protein: Lipid G protein-Coupled Receptor, PDB entry 3v2w",0.077 µM (active)
NC(N)c1ccc(CNC(=O)[C@@H]2CCN2C(=O)[C@H](NCC(=O)O)C2CCCCC2)cc1,Ki,"protein: THROMBIN, PDB entry 4bah",0.00201 µM (active)
NC(=O)CN[C@@H](C(=O)N1CC[C@H]1C(=O)NCc1ccc(C(N)N)cc1)C1CCCCC1,Ki,"protein: THROMBIN, PDB entry 4bao",0.00429 µM (active)
CN(C)C(=O)CN[C@@H](C(=O)N1CC[C@H]1C(=O)NCc1ccc(C(N)N)cc1)C1CCCCC1,Ki,"protein: THROMBIN, PDB entry 4bam",0.00114 µM (active)
C[C@@H](O)[C@H](N)C(=O)NS(=O)(=O)c1cccc(-c2ccc3[nH]ncc3c2)c1,Ki,"protein: Threonine--tRNA ligase, cytoplasmic, PDB entry 4hwt",50 µM (active)
Cc1cc(-c2nn(C(C)C)c3ncnc(N)c23)cc2ccc(OCc3ccccc3)nc12,Ki,"protein: Mitogen-activated protein kinase 1 (Q103A, C164L mutant), Rat Erk2, PDB entry 4n4s",0.133 µM (active)
CC(=O)NCCCC[C@H](NC(=O)[C@H](CCCN=C(N)N)NC(=O)[C@H](Cc1cnc[nH]1)NC(=O)[C@@H](N)CCCN=C(N)N)C(=O)N[C@H](C(=O)O)C(C)C (H-RHRK(Ac)V-OH),Ki,"protein: Bromodomain-PHD Finger Module of Human Transcriptional Co-Activator CBP, PDB entry 4n3w",315 µM (active)
OC[C@@H]1[C@@H](O[C@@H]2O[C@H](CO)[C@@H](O)[C@H](O)[C@@H]2O)[C@H](O)[C@H](O)c2nccn21,Ki,"protein: GH26 beta-mannanase CjMan26C from Cellvibrio japonicus, PDB entry 4cd5",0.194 µM (active)
same,Ki,"protein: GH113 beta-mannanase AaManA from Alicyclobacillus acidocaldarius, PDB entry 4cd8",1300 µM (active)
COc1ccc([C@H]2[C@H](O)[C@H](O)[C@H](C)N2C)cc1,Ki,"protein: alpha-L-fucosidase, PDB entry 4jfs",5.4 µM (active)
COc1ccc([C@@H]2N[C@@H](C)[C@@H](O)[C@H]2O)cc1,Ki,"protein: alpha-L-fucosidase, PDB entry 4jft",3.5 µM (active)
NC(N=O)NCC[C@H](N)C(=O)O (some centres not stated),Ki,"protein: Arginase, PDB entry 4iu1",50 µM (active)
COC(=O)CC[C@H](C[C@H](N)C(=O)O)C(=O)O,Ki,"protein: Glutamate receptor ionotropic, kainate 3 GluK3 LBD, PDB entry 4nwc",1.74 µM (active)
CNC(=O)CC[C@H](C[C@H](N)C(=O)O)C(=O)O,Ki,"protein: Glutamate receptor ionotropic, kainate 3 GluK3 LBD, PDB entry 4nwd",3.96 µM (active)
CCCCCCCCCCCCCCCCCCCC(=O)NCCO,Ki,"protein: FATTY ACID-BINDING PROTEIN, EPIDERMAL, PDB entry 4azp",1.26 µM (active)
CCC(CC)[C@H](NC(C)=O)[C@@H]1[C@H](O)[C@@H](C(=O)O)C[C@H]1NC(N)N,Ki,"protein: Human Sialidase Neu2, PDB entry 2f10",330 µM (active)
CC(=O)c1ccc2c(c1)OCCO2,Ki,"protein: PDE10A2, PDB entry 4lm3",1200 µM (active)
OCc1ccc2c(c1)OCCO2,Ki,"protein: PDE10A2, PDB entry 4lm2",940 µM (active)
CCCCCCCC/C=C\CCCCCCC[C@H](O)c1nnc(-c2ccccn2)o1,Ki,"protein: Humanized Variant of Fatty Acid Amide Hydrolase (L192F, F194Y, A377T, S435N, I491V, V495M), PDB entry 3k84",0.003 µM (active)
Cc1ccnc(N)c1[N+](=O)[O-],Ki,"protein: PDE10A2, PDB entry 4mrz",300 µM (active)
O=C(O)C(O)C(=O)O,Ki,"protein: Mandelate racemase, PDB entry 4m6u",1800 µM (active)
Nc1c(CC(=O)O)cccc1C(=O)c1ccc(Br)cc1,Ki,"protein: E. coli sliding clamp, DNA polymerase III subunit beta, PDB entry 4mjq",193 µM (active)
